Experimental data published in PubChem BioAssay AID1259343 (VanderVen Lab, College of Veterinary Medicine, Cornell …, 2017).
Among all 6,200 compounds or so, about 2,900 (47%) were called active. Cut-off read from the data, not from the text of the source: active = inhibition above about 50%; inactive = the rest. So high a share suggests a set chosen from earlier hits. The list shows a part of the results.

Test: Mycobacterium tuberculosis growth inhibition, primary screen (AID 1259343)
Settings: inhibition: at 10 µM, active compounds read high; outcome: 10 uM

Compound | inhibition
CCc1ccc(CCOc2ccc(CC3SC(=O)NC3=O)cc2)nc1 (configuration not stated) | 38.2% (inactive)
CCOc1ccc(NC(=O)c2nc(C)n(-c3ccc(Cl)cc3)n2)cc1 | 94.3% (active)
O=c1c(Cl)c(NCC2CCC2)cnn1-c1ccc(Cl)cc1 | 58% (active)
CC(NCc1cn(C)nc1-c1ccc(Oc2ccccc2)cc1)c1ccccc1 (configuration not stated) | 70.8% (active)
Cc1ccc2c(CC(=O)NC(C)C3CC4CCC3C4)coc2c1 (configuration not stated) | 12.9% (inactive)
C=CC[C@@H]1CC=C[C@@H](C)N1C(=O)c1cc(COc2ccc3sc(C)nc3c2)on1 | -45.8% (inactive)
COc1ccc(-n2nnnc2SCc2ccc(C#N)cc2)cc1 | 82.8% (active)
COC(=O)C[C@H]1C2(C)CC34OC5(C)O[C@@]6([C@H](OC)C(OC(=O)C(C)C)[C@]7(C)C(/C(=C(/OC)C(C)C)C(=O)O[C@H]7c7ccoc7)[C@@]6(O5)[C@H](OC)[C@@]3(OC)C2OC(C)=O)[C@]14C (some centres not stated) | 37.5% (inactive)
Cc1ccc(CNC(=O)c2ccc(Br)o2)cc1F | 16.3% (inactive)
COc1ccc(OCCSc2nnnn2C2CCCCC2)cc1 | -35.2% (inactive)
CN(Cc1nnc(-c2ccc(F)cc2)o1)C1C2CCOC2C1(C)C (configuration not stated) | 21.1% (inactive)
CCc1ccc(NC(=O)COC(=O)c2cc(C(C)=O)n3ccccc23)cc1 | 65% (active)
O=C(c1ccc2nonc2c1)N1CCCC2(CCCc3ccccc32)C1 (configuration not stated) | 23.2% (inactive)
COc1cccc(-c2noc(CSc3ncnc4sccc34)n2)c1 | 98.8% (active)
Clc1ccc(-c2noc(COc3ccc4c(c3)OCO4)n2)cc1 | 18.1% (inactive)
O=c1oc(-c2ccc([N+](=O)[O-])cc2Cl)nc2cc(Cl)ccc12 | 28.8% (inactive)
CCCCc1ccc(N=Cc2c(C)c(C#N)c(=O)n(CCCC)c2O)cc1 | 4.37% (inactive)
COc1ccc(-c2noc(CSc3nnc(-c4ccc5c(c4)OCO5)o3)n2)cc1OC | 78.9% (active)
CS(=O)(=O)CCC(=O)Nc1cccc(-n2cccc2)c1 | 81.7% (active)
O=[N+]([O-])c1cnc2ccc3ccccc3c2c1 | 96.6% (active)
CCOc1ccc(N2CC(C#N)=C3c4cc(OC)c(OC)cc4CCN3C2)cc1 | 94.9% (active)
Cc1ccc(NC2=CC(=O)c3sc(C)nc3C2=O)cc1 | 99.8% (active)
COc1cccc(-c2cc(N)c(=O)n(Cc3ccc(C(F)(F)F)cc3)n2)c1 | 22.8% (inactive)

Compound | inhibition
Oc1ccc2oc3c(c2c1)CCCC3 | 44.4% (inactive)
CN(Cc1nc(-c2cccc(Cl)c2)no1)C1CCCCC1 | 74.3% (active)
S=C(SC1OCCOC1SC(=S)N1CCOCC1)N1CCOCC1 (configuration not stated) | 99.8% (active)
N#Cc1c(SCc2ccccc2Cl)sc2c(=O)[nH]c(=O)[nH]c12 | 67.2% (active)
CN(C)c1ccc(N=C2N=C(Nc3ccc(N(C)C)cc3)c3ccccc32)cc1 | 44.8% (inactive)
CCc1c(C)nc(-n2nc(C)cc2NC(=O)c2cccc([N+](=O)[O-])c2)[nH]c1=O | 99.7% (active)
Cc1ccc(NC(=O)c2ccc(S(N)(=O)=O)c(C)c2)cc1C | 31.7% (inactive)
c1ccc(-c2noc3nc(NC4CC4)ccc23)cc1 | 44.6% (inactive)
O=S(=O)(c1ccc(F)cc1)N1CCN(c2ccnc3cc(Cl)ccc23)CC1 | 3.02% (inactive)
CCNCC#CCOc1ccc(C)c(C)c1 | -6.66% (inactive)
c1ccc(CCCCc2nn3c(C4CC4)nnc3s2)cc1 | 34.8% (inactive)
Cc1nc(-n2nc(-c3ccco3)cc2NC(=O)c2c(F)cccc2F)[nH]c(=O)c1C | 99.8% (active)
CCOC(=O)C1C(=O)CC(O)(c2ccc(Br)cc2)CC1C=C(Cl)Cl (configuration not stated) | 34% (inactive)
O=C(O)c1sc(Br)c(I)c1I | 7.67% (inactive)
C(=C\c1cccc(N2CCNCC2)c1)/c1ccccc1 | 90.8% (active)
Cc1ccc(Oc2ccc(NC(C)C(=O)NC(C)C)cc2)cc1 (configuration not stated) | 30.7% (inactive)
COc1ccc(C(C)O)cc1CSc1nc2ccccc2s1 (configuration not stated) | 40.5% (inactive)
c1cncc(COC2CCCN(Cc3nc(-c4ccc5c(c4)OCO5)no3)C2)c1 (configuration not stated) | 75.8% (active)
O=c1ccc(-c2cccc([N+](=O)[O-])c2)nn1Cc1c(F)cccc1Cl | 21.1% (inactive)
Nc1ccc2c(c1)Cc1ccccc1-2 | 0.14% (inactive)
Cc1ccc(C)c(-n2nnnc2SCCCC(=O)c2cccs2)c1 | -43% (inactive)
COCC(C)Nc1ncnc2c1c(-c1ccccc1)cn2-c1ccc(OC)cc1 (configuration not stated) | -15.1% (inactive)
O=[N+]([O-])c1ccc(Sc2nnnn2-c2ccccc2)c([N+](=O)[O-])c1 | 89.6% (active)

Compound | inhibition
CC(C)c1ccc(NC(=O)C2CCS(=O)(=O)C2)cc1 (configuration not stated) | 75.6% (active)
Cn1c(=O)oc2cc(NC(=O)C3CCCC(C(F)(F)F)C3)ccc21 (configuration not stated) | -34.1% (inactive)
Cc1oc2cc(OC(C)C)ccc2c(=O)c1Oc1ccccc1 | 8.96% (inactive)
C(=C\c1ccccc1)/CNc1ccc2c(c1)OCCO2 | -42.5% (inactive)
O=C(CSc1nnc2ccccn12)Nc1c(Cl)c(Cl)cc(Cl)c1Cl | -1.75% (inactive)
Fc1ccc(-c2nnn(Cc3ccccc3Br)n2)cc1 | -14% (inactive)
Fc1ccc(C2=NN3C(C2)c2ccccc2OC3c2ccncc2)cc1 (configuration not stated) | 14% (inactive)
CCCCCCCCc1nc(=S)[nH][nH]1 | 86.1% (active)
O=C(Nc1ccc(N2CCN(C(=O)c3ccc(-c4cccc(Cl)c4)s3)CC2)nc1)c1ccco1 | 38.5% (inactive)
COc1cccc(C(=O)Nc2cc(-c3cccs3)nn2-c2nc(C)c(C)c(=O)[nH]2)c1OC | -24.6% (inactive)
COc1ccc(Oc2ccc(C(=O)N[C@H]3CCCC[C@@H]3O)cc2)cc1 | 80.8% (active)
N#Cc1nc(NC(=O)c2ccc(N3CCCC3)c(F)c2)[nH]c1C#N | 70.6% (active)
COc1ccccc1CC(=O)N1CCC(n2nc(-c3ccccc3)cc2-c2ccccc2)CC1 | 59.7% (active)
Clc1ccc(Cn2ncc3c(N4CCCC4)ncnc32)cc1 | 65.3% (active)
COc1ccc(-c2cc(C(=O)O)n3nc(-c4ccc(Cl)cc4)cc3n2)cc1 | 41.5% (inactive)
Cc1ccn2c(=O)nc(SCc3ccc(C(F)(F)F)cc3)nc2c1 | 22.7% (inactive)
O=C(CN(C1CCCCC1)C1CC1)Nc1ccc(Cl)cn1 | 37.5% (inactive)
Cc1ccc(CN2CCC(C(=O)Nc3ccc(Oc4cccnc4)cc3)CC2)o1 | 61.8% (active)
Cc1cccc2cc(CNC(C)Cc3ccco3)c(Cl)nc12 (configuration not stated) | 24.3% (inactive)
Cc1cc(NC(=O)C(C)Nc2ccc(Br)c(C)c2)on1 (configuration not stated) | 14% (inactive)
Cc1ccc(OCCN(C)Cc2nc(COc3ccccc3)no2)cc1 | 80% (active)
